Assay results reported in ChEMBL document CHEMBL3988442, “University of Dundee, Small-Polar-MMV Screening Library” (2021).
Out of some 69,000 compounds screened, about 1,000 (1.4%) showed an effect of 50% or more. The list comes from a sample in which strong results are over-represented; it also holds similar structures and randomly drawn compounds.

Test system: Leishmania donovani
Assay: Leishmania intramacrophage assay
Format: functional, organism-based
Set-up: scale not given: in the data most compounds retested in dose-response had high values

## Cc1nc2cc(C(=O)N(CCC#N)CC3CCCO3)ccc2[nH]1 (centres undefined)
30.3 µM, […]
  Percent Effect: 5.976%

## Cc1nn(C)c(C)c1OCC(=O)NCC(O)Cc1ccccc1 (centres undefined)
30.3 µM, […]
  Percent Effect: -11.07%

## CC(C)(C)CC(=O)NS(=O)(=O)c1ccc(F)cc1C(F)(F)F
30.3 µM, […]
  Percent Effect: 3.58%

## CNS(=O)(=O)c1ccc(C(=O)N2CCCC2c2ccccc2C)o1 (centres undefined)
30 µM
  Percent Effect: 17.32%

## O=C(Cn1ccc2sccc2c1=O)NCCCc1ccccc1
30.3 µM, […]
  Percent Effect: 1.811%

## Cc1cccc(CN2CCCC3(CCN(CC(=O)N(C)C)C3=O)C2)n1.O=C(O)C(F)(F)F (centres undefined)
30.3 µM, […]
  Percent Effect: -21.17%

## Cc1ccc(C(=O)Nc2ccc3c(c2)N(C)CCN(C)C3)c(=O)[nH]1
30.3 µM, […]
  Percent Effect: 4.534%

## NC1(CN2CCCCC2)CCCCC1
30.3 µM, […]
  Percent Effect: -14.65%

## Cc1nc(CN2CCCn3c(nc(Cn4cncn4)cc3=O)C2)cs1.O=C(O)C(F)(F)F
30.3 µM, […]
  Percent Effect: 16.7%

## CCNC(=O)Cc1n[nH]c(-c2cncc(Br)c2)n1
30.3 µM, […]
  Percent Effect: -72.67%

## CCOC(=O)Cc1n[nH]c(-c2cncc(Br)c2)n1
30.3 µM, […]
  Percent Effect: 100.5%

## CNC(=O)Cc1n[nH]c(-c2cncc(Br)c2)n1
30.3 µM, […]
  Percent Effect: -1.104%

## Cc1oncc1C(=O)N1CCC(O)(CN2CCOCC2)C(C)(C)C1 (centres undefined)
30.3 µM, […]
  Percent Effect: 22.16%

## COc1cccc(CN(C)Cc2nc3c(cnn3C)c(=O)[nH]2)c1OC
30.3 µM, […]
  Percent Effect: -6.431%

## COc1cc(NC2CCN(C3CCS(=O)(=O)CC3)CC2)ncn1
30.3 µM, […]
  Percent Effect: 36.7%

## Cc1nc2[nH]cnc(Nc3ccn(C)n3)c-2n1
30.3 µM, […]
  Percent Effect: -6.289%

## Cc1nc2[nH]cnc(Nc3cc(C)n(C)n3)c-2n1
30.3 µM, […]
  Percent Effect: 75.58%

## Cc1nc2[nH]cnc(Nc3cnn(C)c3)c-2n1
30.3 µM, […]
  Percent Effect: 10.52%

## CCSCCC(=O)Nc1ncn(CC(=O)NCc2ccccc2)n1
30 µM, 30.03 µM
  Percent Effect: 19.14%

## O=C(c1c2c(N3CCOCC3)ncnc2n2ccccc12)N1CCCC1
30.3 µM, […]
  Percent Effect: 16.59%

## CN(C)CCN1CCOCC2(CCCN(C(=O)c3ccoc3)C2)C1.O=C(O)C(F)(F)F.O=C(O)C(F)(F)F (centres undefined)
30.3 µM, […]
  Percent Effect: 9.003%

## Cc1cc2cc(CNC3CCN(CC(=O)N(C)C)CC3)oc2cc1C
30.3 µM, […]
  Percent Effect: 25.29%

## Cc1cc2cc(CNC3CCN(CC4CCOC4)CC3)oc2cc1C (centres undefined)
30.3 µM, […]
  Percent Effect: 70.06%

## Cc1cc2cc(CNC3CCN(S(C)(=O)=O)CC3)oc2cc1C
30.3 µM, […]
  Percent Effect: 23.07%

## CN(C)S(=O)(=O)c1ccc(-c2nc(C#N)c(NC3CC3)o2)o1
30.3 µM, […]
  Percent Effect: 20.5%

## CNc1oc(-c2ccc(S(=O)(=O)N(C)C)o2)nc1C#N
30.3 µM, […]
  Percent Effect: -4.203%

## CC(C)Nc1oc(-c2ccc(S(=O)(=O)N(C)C)o2)nc1C#N
30.3 µM, […]
  Percent Effect: 16.53%

## CN(C)S(=O)(=O)c1ccc(-c2nc(C#N)c(NC3CCCCC3)o2)o1
30.3 µM, […]
  Percent Effect: 54.54%

## CN(C)S(=O)(=O)c1ccc(-c2nc(C#N)c(NC(C)(C)C)o2)o1.Cl
30.3 µM, […]
  Percent Effect: 70.96%

## Cc1oc(-c2nc(C#N)c(NC3CC3)o2)cc1S(=O)(=O)N1CCCC1
30.3 µM, […]
  Percent Effect: 1.943%

## Cc1ccc(N2C[C@H](C(=O)N3CCOCC3)[C@@H]3CCO[C@@H]3C2)nn1
30.3 µM, […]
  Percent Effect: 10.85%

## O=C(O)C(F)(F)F.c1csc(CN2CCn3c(Cn4cncn4)cnc3C2)n1
30 µM, 30.03 µM
  Percent Effect: 0.7173%

## CC(C)(C)c1noc(CCCC(=O)N2CCCC(c3ccn[nH]3)C2)n1 (centres undefined)
30.3 µM, […]
  Percent Effect: -44.28%

## COc1cc(S(=O)(=O)N2CCCc3ccccc32)cc(C(=O)O)c1OC
30 µM, 30.03 µM
  Percent Effect: 1.897%

## Cc1c(C(=O)NCc2ccnc(OCC(F)(F)F)c2)cnn1C
30 µM
  Percent Effect: 34.3%

## O=C(c1ccccn1)N1CCc2c(nc(N3CCCC3)[nH]c2=O)C1
30 µM, 30.03 µM
  Percent Effect: -2.348%

## Cc1cnn(-c2cccc(N3CCCCC3)n2)c1
30.3 µM, […]
  Percent Effect: -15%

## Cc1cnn(-c2cccc(N3CCCC3)n2)c1
30.3 µM, […]
  Percent Effect: 88.75%

## Cc1cnn(-c2cccc(N3CCN(c4cc(C)nc(C)n4)CC3)n2)c1
30.3 µM, […]
  Percent Effect: -8.114%

## c1c(CN2CCOCC2)nc2n1CCN(CC1CC1)C2
30.3 µM, […]
  Percent Effect: 2.759%

## CCc1csc(C2CCCN(C(=O)c3ccco3)C2)n1 (centres undefined)
30 µM
  Percent Effect: -22.84%

## Cc1cccc(NS(=O)(=O)c2cc(C(=O)O)oc2C)c1
30.3 µM, […]
  Percent Effect: 8.685%

## COC(=O)c1ccn(COc2ccccc2Cl)n1
30.3 µM, […]
  Percent Effect: -5.219%

## CC(C)(C)NC(=O)c1ccn(COc2ccccc2Cl)n1
30.3 µM, […]
  Percent Effect: 62.54%

## CC(C)(C)NC(=O)c1ccn(COc2c(Cl)cccc2Cl)n1
30.3 µM, […]
  Percent Effect: 6.361%

## c1nc(N2CCOC(Cn3cncn3)C2)c2cc[nH]c2n1 (centres undefined)
30 µM
  Percent Effect: 24.06%

## COCCN1CCCC(c2ncc(C(=O)N(C)C)c(C)n2)C1 (centres undefined)
30.3 µM, […]
  Percent Effect: -9.482%

## Cc1nc(NCC2CC2)nc2c1COCC21CCN(C(=O)NC(C)C)C1 (centres undefined)
30.3 µM, […]
  Percent Effect: 52.42%

## Cc1nc(NCC2CC2)nc2c1COCC21CCN(C(=O)C(C)(C)C)C1 (centres undefined)
30.3 µM, […]
  Percent Effect: -5.86%

## COCCC(=O)N1CCC2(COCc3c(C)nc(NCC4CC4)nc32)C1 (centres undefined)
30 µM, 30.03 µM
  Percent Effect: 4.108%

## Cn1ccnc1CN1CCC2(CC1)COC2.O=C(O)C(F)(F)F
30.3 µM, […]
  Percent Effect: 21.73%

## O=C(CN1CCOc2ccccc2C1)NCc1cc2n(n1)CCNC2
30.3 µM, […]
  Percent Effect: 5.311%

## O=C(CN1CCC(c2ccccc2)CC1)NCc1cc2n(n1)CCNC2
30.3 µM, […]
  Percent Effect: 55.19%

## c1ccc(C2CCCN(Cc3cc4n(n3)CCNC4)CC2)cc1 (centres undefined)
30.3 µM, […]
  Percent Effect: 58.47%

## O=C(CN1CC(c2ccccc2)CC1=O)NCc1cc2n(n1)CCNC2 (centres undefined)
30.3 µM, […]
  Percent Effect: 29.23%

## CC(=O)N1CC[C@H]2OCC[C@@]2(C(=O)NCCc2ccccn2)C1.O=C(O)C(F)(F)F
30.3 µM, […]
  Percent Effect: -0.5887%

## CNc1snc(C)c1C(=O)N1CCCC(n2cccn2)C1 (centres undefined)
30 µM
  Percent Effect: 20.79%

## N#Cc1ccccc1N1CCCN(C(=O)CCc2ccco2)CC1
30.3 µM, […]
  Percent Effect: 17.14%

## CN(C(=O)C1(C#N)CCCCC1)c1nccs1
30.3 µM, […]
  Percent Effect: 12.59%

## Cn1nc(Cn2ccnc2)c2c1CN(C(=O)c1ccoc1)C2.O=C(O)C(F)(F)F
30.3 µM, […]
  Percent Effect: 54.37%

## Cc1ccoc1C(=O)N1Cc2c(Cn3ccnc3)nn(C)c2C1.O=C(O)C(F)(F)F
30.3 µM, […]
  Percent Effect: 12.09%

## Cn1nc(Cn2ccnc2)c2c1CN(Cc1ccoc1)C2.O=C(O)C(F)(F)F.O=C(O)C(F)(F)F
30.3 µM, […]
  Percent Effect: 2.195%

## COCc1nc2n(n1)CCCC2Nc1nc(C)ns1 (centres undefined)
30.3 µM, […]
  Percent Effect: -12.79%

## O=C(CC1CCC2(CC1)CCN(Cc1nccs1)CC2)N1CC=CC1
30.3 µM, […]
  Percent Effect: -13.52%
